Test results taken from PubChem BioAssay (NCATS).
Results filed as inconclusive are left out. A call without a number means that no potency is given here. Active and inactive are the calls of the source. Calls follow the shape of the dose curve; as a rule, active = well fitted inhibition curve with a large enough effect in the signal ratio, with a control signal flat (not every such curve was filed as active); inconclusive = small, poorly fitted or top-dose-only effect, or effect the other way, or a change in a side signal; inactive = flat fitted curve, though single readings scatter; the % refers to the signal ratio.

Assay: qHTS Assay for Identification of Small Molecule Antagonists for NFkB Signaling Pathway (AID 895)
Procedure, shortened: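 Beta-lactamase reporter read-out (460 and 530 nm emission ratio, 405 nm excitation, 2 hrs substrate loading RT) after 5 hr stimulation with 10 pM TNF alpha in compound-treated NFkB-bla ME-180 cells in low-serum medium.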
Potency is read from the fitted curve at half-maximal effect.

Compound	Potency
CCCN1CCC[C@@H]2Cc3[nH]ncc3C[C@H]21	inactive
NCC(CC(=O)O)c1ccc(Cl)cc1 (configuration not stated)	5.62 µM (active)
